± gives the standard deviation of the averaged measurements. In all, about 25,000 sequences were measured (“ln(normalized median fluorescence intensity)”: median about 8.6, highest 2% from about 10 on). This is one part of a sample in which the highest values are shown more often than they occur.
tested on: PfAP2-EXP AP2 domain (GST-tagged); assay: gcPBM binding intensity (ln(normalized median fluorescence intensity)); higher = stronger DNA binding
Method in brief: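 Plasmodium falciparum DNA-binding domains carrying a GST tag were expressed in E. coli and applied for 1 h, at about 25 μg on average, to an Agilent 4 × 180k array. The array held primer-extended double-stranded 36-bp intergenic genomic probes together with negative controls, and binding took place in 1× PBS with 1% milk, 0.2 mg/ml BSA, 0.5% salmon testes DNA and 0.03% Triton X-100. An Alexa488 anti-GST antibody detected bound protein, and the array was scanned at 488 nm. Binding intensity is taken as the highest Masliner-normalised natural-log median intensity across replicate spots of either probe orientation.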

| Sequence | gcPBM binding intensity (ln) |
| --- | --- |
| ATTGAAAATTGTTGCACACATAATAATTAAATATAT [CACACA_site1857] | 8.37 ± 0.23 |
| TTAACTCAAGAGTGTACACATATATATATATATATA [CACACA_site4334] | 10.2 ± 0.47 |
| ATATATATATATATATGTACGTATTCATAAACAACA [XGTACX_site4282] | 10.2 ± 0.6 |
| CATATTCCCCCCCACACACACACACCCATACATACC [CACACA_site2303] | 11.1 ± 0.18 |
| TATATATCTATATATTGTACATATGTTTGTATGTGT [XGTACX_site7420] | 8.54 ± 0.29 |
| TTTTAATTTAAAAATTAATTTATATATATATATATA [TGCATGCA_negctrl_site447] | 10.3 ± 1 |
| AACATATATATAATATGTACATAATATATATAAATG [XGTACX_site1161] | 8.52 ± 0.3 |
| ATATATGATGTATTTGTGCACATATATATATTATTA [GTGCAC_site9471] | 8.75 ± 0.028 |
| ATATACACATTAATAACACACAATATGATAACAAAT [CACACA_site7670] | 8.79 ± 0.33 |
| AAAAAAATGAAACACACACACACATATATATATATA [CACACA_site1043] | 10.1 ± 0.26 |
| TGATATATATATATATATATAACACACGCAAAAAAA [TGCATGCA_negctrl_site240] | 8.73 ± 0.51 |
| CCCTCTTCTCTCATATCACACATGTCATCCTTATCC [CACACA_site5078] | 9.15 ± 0.42 |
| TATGTATAAAAATAATGTACAAAATATATTATATGT [XGTACX_site2794] | 8.69 ± 0.33 |
| TACATACACAGACACACACACATATATATATATATA [CACACA_site3557] | 10.2 ± 0.2 |
| ATTATTCGTTTTAAATGTACTCATATAAACGATAAA [XGTACX_site7866] | 8.52 ± 0.3 |
| AGGATATGCAGACACACACACATATATATATATATA [CACACA_site2201] | 10.3 ± 0.41 |
| AATAAGTTATTATTTTGTACACATAAATAATACGTT [XGTACX_site814] | 8.32 ± 0.3 |
| AAAATATATTCAACTTGTACATATATATATATATAT [XGTACX_site7629] | 10.3 ± 0.13 |
| GGATACGCTTTTGTACCACTCCCCCTTTTGGGAATA [CACACA_negctrl_site1363] | 8.88 ± 0.33 |
| TTATTATTATTACTAGTGCATTAATTATATATGTAA | 8.72 ± 0.13 |
| AAGCATAAAGTATATAGTACATATATATATATATAT [XGTACX_site2945] | 10.2 ± 0.26 |
| GCACAACATATATTATCACACACATATATATATATA [CACACA_site8619] | 10.3 ± 0.18 |
| ATATAAAAAGTGTATCGTACATTTACTTATTTTATA [XGTACX_site6249] | 8.46 ± 0.3 |

| Sequence | gcPBM binding intensity (ln) |
| --- | --- |
| AAAAAAAAAAAAGAAAAATATATATATAAATAAATA [GTGCAC_negctrl_site569] | 8.29 ± 0.67 |
| GTTATTAAATAATTCACACACATATATAAATAAATA [CACACA_site7129] | 8.31 ± 0.48 |
| CAACATTTGAAACACACACACATACAAACAAACAAA [CACACA_site3306] | 8.89 ± 0.47 |
| AAAAAAAAAATATACACACACACATACACATAAATA [CACACA_site3808] | 8.79 ± 0.53 |
| ATATATATATATATATGTACATATTTTTTATTTTAT [XGTACX_site5761] | 10.1 ± 0.5 |
| AAAAAAAAAAAAAATACACACATATATATATATATA [CACACA_site85] | 10.1 ± 0.34 |
| TAGTAATATGTATCCATACACACATACATTTTATTT [CACACA_site873] | 8.52 ± 0.41 |
| AAAATTAAAAATTACTGTACGTATTAGAGAATAAAT [XGTACX_site2567] | 8.53 ± 0.32 |
| TAAATATATATTATATGTACTTATATATATATATAT [XGTACX_site4448] | 9.85 ± 0.3 |
| TATATATATATATATACATGCATATTTTTTATTTTT [TGCATGCA_site464] | 10.3 ± 0.31 |
| ATAAATAAGATATATACACACATATCTATACATATT [CACACA_site6369] | 8.28 ± 0.49 |
| ATAATATTATTATAATGTACATATTTCGATATAAAT [XGTACX_site8808] | 8.61 ± 0.42 |
| AAATATTACCATGTGAAAATTTTACTGCAACATGAA [TGCATGCA_negctrl_site609] | 8.71 ± 0.38 |
| TTAACAAAATATAGCACACATAAATATATATTTATG [CACACA_site351] | 8.66 ± 0.33 |
| AAATTATTAAAAAAAAGTACATATATATATATATAT [XGTACX_site8313] | 10.4 ± 0.25 |
| TTTTTTTTTTTGTTCACACATATATATATATATATA [CACACA_site5376] | 10.2 ± 0.37 |
| TTTTAATTAAAACACACACACACATATATATATATA [CACACA_site2291] | 10.2 ± 0.23 |
| TGTTATATATGTAATTGTACACTTATACAAAATTAT [XGTACX_site6350] | 8.52 ± 0.22 |
| AAATAATAAATTATAACACACATATATATATATATA [CACACA_site4045] | 10 ± 0.47 |
| ATTTTTTTATAAAATTTTTATATAATTTATTATAAA [GTGCAC_negctrl_site96] | 8.16 ± 0.52 |
| GTATAATAAATGATAGCACACATATGTACTTATATA [CACACA_site8188] | 8.57 ± 0.25 |
| ATATATATATATATATGTACATATATACATATACAT [XGTACX_site2350] | 9.99 ± 0.43 |
| CTCATCCTTACATACACACACATATATATATATATA [CACACA_site103] | 10.2 ± 0.29 |

| Sequence | gcPBM binding intensity (ln) |
| --- | --- |
| ATATATTATTTCTAGTGTACATACCCATATATAATA [XGTACX_site8902] | 8.97 ± 0.33 |
| AAATGTTGAAATGATACACACATATAAATATAAATA [CACACA_site7229] | 8.53 ± 0.42 |
| ACATATTAAAATATATGTACATAAAATATGAAAAAA [XGTACX_site5869] | 8.82 ± 0.3 |
| ATTTATTTATTTATATGTACATATATATATATATAT [XGTACX_site339] | 10.1 ± 0.3 |
| TTTTTAATTTTTTGTTGTACATATAATATATTATTA [XGTACX_site4903] | 8.6 ± 0.27 |
| AATAAACATAAATAAAAATTATAAAATATATATATG [CACACA_negctrl_site1709] | 8.38 ± 0.32 |
| ATATATATATATATTTGTACAGATTTATATTATAAT [XGTACX_site7612] | 9.96 ± 0.23 |
| TTTTAAACAAGACACACACACATATATATATATATA [CACACA_site925] | 10.2 ± 0.35 |
| GCTCAATGTTTTACATGTACATATATATATATATAT [XGTACX_site8210] | 10.2 ± 0.33 |
| TAAATATGTATAAATTGTACAAAATATATGAATAGT [XGTACX_site5659] | 8.94 ± 0.29 |
| TTTTTATTTATATATATATATATATATTATATATAA [CACACA_negctrl_site1654] | 8.34 ± 0.36 |
| AATAAATAAATATATTGTACATATATATATATATAT [XGTACX_site8627] | 10.2 ± 0.4 |
| AATAATGTATGAAATAAACACACAAGTAAGTACATA [CACACA_site8776] | 8.85 ± 0.39 |
| TTTTTTTTTTTTAATACACACATATATATATTTATT [CACACA_site3994] | 8.38 ± 0.42 |
| TTTTTAATTTTTTTTAAACACACACCGTACATTCAA [CACACA_site7925] | 8.54 ± 0.38 |
| ATTTAAAAAAAAACGGAATTTTTTTTTTTTTTAAAG [XGTACX_negctrl_site91] | 8.06 ± 0.51 |
| TATATATATATATATTGTACTGAACGTTTTTTTTTG [XGTACX_site8060] | 10.2 ± 0.39 |
| ACTAGTAAATTTATATGTACATATATATATATATAG [XGTACX_site2502] | 8.68 ± 0.24 |
| ATATATATATTTACATGTACACATCTATATATAAAC [XGTACX_site5581] | 9.445 ± 0.049 |
| GTAAGAAACAGACACACACACATATAAATATAAATA [CACACA_site6515] | 8.77 ± 0.64 |
| CTGTATAAAACCAATGCATGTAAATATATTAATATA [TGCATGCA_site511] | 9.1 ± 0.42 |
| ATATAATATATATATTGTACATATATTTATAAGCAT [XGTACX_site3726] | 8.38 ± 0.19 |
| ATCAAAAATGTTATATATATATATATATATATATAT [TGCATGCA_negctrl_site71] | 10.2 ± 0.45 |

| Sequence | gcPBM binding intensity (ln) |
| --- | --- |
| ATTCTACCACGCGATATACACACTTGTAGACATCTT [CACACA_site188] | 8.97 ± 0.49 |
| TTTTGCTTTTTTTTTCTTTTTTGTTTTATATATATT [CACACA_negctrl_site103] | 8.51 ± 0.53 |
| AATTTTTAGTATATAACATAAAATAAAATAAAATAA [GTGCAC_negctrl_site696] | 8.47 ± 0.38 |
| TGTATAAGGTTTTTACGTTTTGAAGGATGTATTGTT [CACACA_negctrl_site1245] | 8.59 ± 0.6 |
| ATAGGTAATAATAATACACACGGTGAAATATAGATG [CACACA_site9336] | 8.88 ± 0.47 |
| TTTATAAAAATGAACACACACATATATATATATATA [CACACA_site3493] | 10.4 ± 0.3 |
| ATATATATATATATATGTACATATTATTATTTTGAT [XGTACX_site4752] | 10.1 ± 0.38 |
| TACATATATATATACACACATACATATATATACGCA [CACACA_site792] | 8.45 ± 0.34 |
| AAAAAAAAAAAAATTGCATGTAAATGAAATAATAAA [TGCATGCA_site116] | 8.89 ± 0.2 |
| TATAATAAATCGAACTGTACATATATATATATATAT [XGTACX_site7097] | 10.2 ± 0.33 |
| GAAAGAATAAAATAAACATGCAAATAAAACATAAAA [TGCATGCA_site471] | 9.27 ± 0.25 |
| TACTTATTGTGATACTTATATTATTTTATGATTAAA [XGTACX_negctrl_site353] | 8.36 ± 0.39 |
| ATATATAATATAATATGTACATATAATCAATCCTGT [XGTACX_site8694] | 8.48 ± 0.28 |
| TATTAATTATATTTATGTACATAATCATATTATTAT [XGTACX_site7938] | 8.55 ± 0.35 |
| TTATATAAATATAAGGTGCTGGGGTTTATTACATAT [GTGCAC_site9909] | 9.03 ± 0.54 |
| TCTGTAAAGTAATGGACACACAATATATCCATTTAT [CACACA_site1536] | 8.35 ± 0.35 |
| AAAACTATATTAATGTGTACACATCAAAATATTAAT [XGTACX_site6767] | 8.65 ± 0.13 |
| ATTTATCTATAATATACACACATATAACAGACATAT [CACACA_site6469] | 8.52 ± 0.33 |
| ATTCGTCACATTTTTTGATATATATATATATATATA [CACACA_negctrl_site1785] | 10.4 ± 0.4 |
| ATATATATATATATATGTACTTATTTATTTTATATA [XGTACX_site8810] | 10.2 ± 0.24 |

Source: the supplement of paper PMC11417369
